Measured values: the supplement of paper PMC10849652
The full data set covers some 7,900 targets. This sample favours those with a hit. About 0.6% of all pairs of compound and target were hits.

compound: CC1=CC=C(C=C1)SC2=C3C=C(SC3=CN=C2)C(=O)N; experiment: log2 fold change, soluble protein after heating vs DMSO (PISA); higher = thermal stabilisation; K562 cells, 10 uM, 30 min; active = over 0.2 and 3.5 SD of the protein, either way, in both replicates (recomputed)
Procedure, shortened: (§1)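 Soluble protein was defined as the supernatant after 21,000xg for 90 min. It came from K562 cells at 2×10^6 cells/mL given 10 μM compound for 30 min, heated in aliquots for 3 min across 48°C-58°C, pooled, and extracted in PBS with 0.5% NP-40 at 4°C, and was quantified by TMTpro 16plex LC-MS/MS with equalised channel sums. Thermal stability against control samples, from duplicates, is reported as log2 fold change.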

Chain of UniProt Q12986 (Q12986 whole entry, looked up): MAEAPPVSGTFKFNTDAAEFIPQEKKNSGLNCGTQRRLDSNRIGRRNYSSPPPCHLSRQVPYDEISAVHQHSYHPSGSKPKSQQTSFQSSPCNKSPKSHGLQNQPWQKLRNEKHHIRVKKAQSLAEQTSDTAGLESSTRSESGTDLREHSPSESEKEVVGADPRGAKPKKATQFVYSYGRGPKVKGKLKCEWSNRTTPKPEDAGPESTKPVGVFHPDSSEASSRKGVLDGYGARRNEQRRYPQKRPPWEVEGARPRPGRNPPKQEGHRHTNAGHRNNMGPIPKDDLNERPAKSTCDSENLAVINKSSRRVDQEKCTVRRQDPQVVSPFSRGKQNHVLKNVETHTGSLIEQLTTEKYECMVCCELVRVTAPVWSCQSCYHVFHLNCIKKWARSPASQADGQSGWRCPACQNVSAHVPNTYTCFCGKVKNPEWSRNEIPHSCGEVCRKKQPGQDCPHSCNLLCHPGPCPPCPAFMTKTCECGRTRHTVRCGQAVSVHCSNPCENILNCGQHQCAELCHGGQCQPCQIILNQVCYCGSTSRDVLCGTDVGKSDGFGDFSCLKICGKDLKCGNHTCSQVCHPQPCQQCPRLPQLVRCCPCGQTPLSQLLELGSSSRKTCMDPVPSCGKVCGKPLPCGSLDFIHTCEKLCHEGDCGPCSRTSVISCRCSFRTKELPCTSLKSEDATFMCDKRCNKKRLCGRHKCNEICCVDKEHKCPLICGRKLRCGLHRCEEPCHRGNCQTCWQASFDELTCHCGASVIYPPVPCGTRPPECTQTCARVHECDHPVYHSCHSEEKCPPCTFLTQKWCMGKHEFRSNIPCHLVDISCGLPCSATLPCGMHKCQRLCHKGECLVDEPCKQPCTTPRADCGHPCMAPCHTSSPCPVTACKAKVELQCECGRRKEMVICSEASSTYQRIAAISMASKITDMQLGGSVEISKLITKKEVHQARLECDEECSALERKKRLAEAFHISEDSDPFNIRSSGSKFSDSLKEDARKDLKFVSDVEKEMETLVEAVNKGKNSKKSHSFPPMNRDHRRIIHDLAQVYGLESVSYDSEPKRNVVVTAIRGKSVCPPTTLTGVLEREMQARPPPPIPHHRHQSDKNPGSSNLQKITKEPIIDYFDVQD
Chain of UniProt Q99747 (Q99747 whole entry, looked up): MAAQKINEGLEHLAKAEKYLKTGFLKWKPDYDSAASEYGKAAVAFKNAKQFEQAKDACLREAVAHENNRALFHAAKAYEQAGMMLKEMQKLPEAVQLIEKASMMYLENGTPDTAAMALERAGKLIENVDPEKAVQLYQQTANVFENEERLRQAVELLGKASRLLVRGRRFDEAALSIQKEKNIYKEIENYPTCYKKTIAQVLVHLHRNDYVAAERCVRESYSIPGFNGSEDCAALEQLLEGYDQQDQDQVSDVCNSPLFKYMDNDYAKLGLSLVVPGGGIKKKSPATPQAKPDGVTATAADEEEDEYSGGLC
Chain of UniProt P19338 (P19338 whole entry, looked up): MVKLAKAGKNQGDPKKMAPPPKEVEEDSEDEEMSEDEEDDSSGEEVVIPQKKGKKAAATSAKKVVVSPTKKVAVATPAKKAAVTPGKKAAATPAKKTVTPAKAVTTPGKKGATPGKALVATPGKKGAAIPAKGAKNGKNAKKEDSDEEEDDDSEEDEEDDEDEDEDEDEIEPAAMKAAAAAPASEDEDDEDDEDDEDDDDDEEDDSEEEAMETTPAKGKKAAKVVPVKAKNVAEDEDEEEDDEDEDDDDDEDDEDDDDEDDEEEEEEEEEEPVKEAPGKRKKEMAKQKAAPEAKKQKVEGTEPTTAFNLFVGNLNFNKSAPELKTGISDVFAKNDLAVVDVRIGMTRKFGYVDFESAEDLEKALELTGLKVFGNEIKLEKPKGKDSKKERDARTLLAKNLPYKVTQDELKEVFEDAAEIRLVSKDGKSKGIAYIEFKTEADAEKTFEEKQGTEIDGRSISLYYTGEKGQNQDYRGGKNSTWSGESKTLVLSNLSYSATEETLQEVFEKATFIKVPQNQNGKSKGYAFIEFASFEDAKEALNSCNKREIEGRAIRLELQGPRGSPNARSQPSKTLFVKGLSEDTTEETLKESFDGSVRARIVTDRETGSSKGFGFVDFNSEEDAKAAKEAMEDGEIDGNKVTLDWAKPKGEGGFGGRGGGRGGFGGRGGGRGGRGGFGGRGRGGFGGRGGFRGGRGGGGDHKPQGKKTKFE
Chain of UniProt Q16795 (Q16795 whole entry, looked up): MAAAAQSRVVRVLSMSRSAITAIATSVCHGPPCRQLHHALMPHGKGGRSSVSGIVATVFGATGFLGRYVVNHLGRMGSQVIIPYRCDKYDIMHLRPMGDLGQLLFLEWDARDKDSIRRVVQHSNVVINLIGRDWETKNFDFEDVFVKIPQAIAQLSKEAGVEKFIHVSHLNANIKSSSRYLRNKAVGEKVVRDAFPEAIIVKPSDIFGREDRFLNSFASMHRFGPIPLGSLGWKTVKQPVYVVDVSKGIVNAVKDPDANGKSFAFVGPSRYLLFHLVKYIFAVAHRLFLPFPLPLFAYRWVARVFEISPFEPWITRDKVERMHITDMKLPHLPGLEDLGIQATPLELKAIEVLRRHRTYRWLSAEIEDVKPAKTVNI
Chain of UniProt Q9BSU3 (Q9BSU3 whole entry, looked up): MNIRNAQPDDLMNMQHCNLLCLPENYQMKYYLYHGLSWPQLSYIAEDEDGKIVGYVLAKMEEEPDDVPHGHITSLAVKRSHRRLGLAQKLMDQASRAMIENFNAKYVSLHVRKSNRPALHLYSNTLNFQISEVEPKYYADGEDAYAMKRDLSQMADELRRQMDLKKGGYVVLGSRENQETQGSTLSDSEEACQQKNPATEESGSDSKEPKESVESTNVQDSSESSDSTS
Chain of UniProt Q9H3P2 (Q9H3P2 whole entry, looked up): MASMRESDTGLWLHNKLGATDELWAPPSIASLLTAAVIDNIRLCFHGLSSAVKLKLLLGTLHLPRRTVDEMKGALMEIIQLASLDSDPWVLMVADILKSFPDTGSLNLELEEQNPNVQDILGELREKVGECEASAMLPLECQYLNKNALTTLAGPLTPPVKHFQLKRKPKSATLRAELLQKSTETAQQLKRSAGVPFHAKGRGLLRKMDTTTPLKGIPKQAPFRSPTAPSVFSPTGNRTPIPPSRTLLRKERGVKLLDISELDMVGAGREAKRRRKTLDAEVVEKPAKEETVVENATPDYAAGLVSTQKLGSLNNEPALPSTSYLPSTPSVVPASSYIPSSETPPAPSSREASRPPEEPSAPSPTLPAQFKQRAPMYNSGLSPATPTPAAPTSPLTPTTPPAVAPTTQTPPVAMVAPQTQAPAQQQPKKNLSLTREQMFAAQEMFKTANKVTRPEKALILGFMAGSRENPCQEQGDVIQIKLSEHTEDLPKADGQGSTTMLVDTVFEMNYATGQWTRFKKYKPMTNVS
Chain of UniProt P17568 (P17568 whole entry, looked up): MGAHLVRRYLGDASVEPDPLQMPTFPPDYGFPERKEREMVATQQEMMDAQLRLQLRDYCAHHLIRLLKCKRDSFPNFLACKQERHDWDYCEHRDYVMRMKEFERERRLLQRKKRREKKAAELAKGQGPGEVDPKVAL
Chain of UniProt Q8N4C8 (Q8N4C8 whole entry, looked up): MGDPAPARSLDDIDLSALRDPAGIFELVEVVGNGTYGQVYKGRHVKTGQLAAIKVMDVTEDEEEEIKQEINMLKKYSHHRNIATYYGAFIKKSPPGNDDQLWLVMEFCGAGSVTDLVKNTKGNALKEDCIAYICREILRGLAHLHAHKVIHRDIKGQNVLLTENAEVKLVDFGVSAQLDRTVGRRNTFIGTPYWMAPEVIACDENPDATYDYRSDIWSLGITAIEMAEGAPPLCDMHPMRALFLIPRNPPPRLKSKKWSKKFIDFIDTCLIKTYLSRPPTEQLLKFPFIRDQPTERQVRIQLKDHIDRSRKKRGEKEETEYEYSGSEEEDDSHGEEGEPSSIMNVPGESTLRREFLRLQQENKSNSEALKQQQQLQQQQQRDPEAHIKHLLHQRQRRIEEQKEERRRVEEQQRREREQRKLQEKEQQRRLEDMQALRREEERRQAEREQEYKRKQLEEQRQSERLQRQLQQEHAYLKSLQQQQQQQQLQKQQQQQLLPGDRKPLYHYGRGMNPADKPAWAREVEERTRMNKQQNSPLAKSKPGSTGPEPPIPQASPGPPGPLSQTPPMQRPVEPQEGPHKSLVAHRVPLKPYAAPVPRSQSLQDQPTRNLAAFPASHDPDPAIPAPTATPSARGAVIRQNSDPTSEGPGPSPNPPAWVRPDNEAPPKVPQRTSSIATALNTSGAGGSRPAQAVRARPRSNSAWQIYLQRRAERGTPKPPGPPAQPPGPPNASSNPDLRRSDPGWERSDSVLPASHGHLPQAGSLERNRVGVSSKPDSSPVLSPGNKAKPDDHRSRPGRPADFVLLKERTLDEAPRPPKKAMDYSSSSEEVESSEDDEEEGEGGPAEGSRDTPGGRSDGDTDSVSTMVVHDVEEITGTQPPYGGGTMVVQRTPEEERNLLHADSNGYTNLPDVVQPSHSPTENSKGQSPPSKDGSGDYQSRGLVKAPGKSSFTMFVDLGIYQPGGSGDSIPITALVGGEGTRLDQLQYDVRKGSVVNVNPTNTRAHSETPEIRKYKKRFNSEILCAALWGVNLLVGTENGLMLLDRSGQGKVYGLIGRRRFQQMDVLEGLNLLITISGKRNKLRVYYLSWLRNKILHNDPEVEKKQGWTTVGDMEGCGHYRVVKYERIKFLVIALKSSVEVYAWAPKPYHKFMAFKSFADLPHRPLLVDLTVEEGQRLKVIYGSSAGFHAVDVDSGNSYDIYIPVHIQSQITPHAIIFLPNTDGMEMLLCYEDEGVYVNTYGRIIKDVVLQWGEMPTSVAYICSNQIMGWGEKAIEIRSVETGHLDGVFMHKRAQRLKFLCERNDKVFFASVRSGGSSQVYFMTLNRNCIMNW
Chain of UniProt Q9H1E3 (Q9H1E3 whole entry, looked up): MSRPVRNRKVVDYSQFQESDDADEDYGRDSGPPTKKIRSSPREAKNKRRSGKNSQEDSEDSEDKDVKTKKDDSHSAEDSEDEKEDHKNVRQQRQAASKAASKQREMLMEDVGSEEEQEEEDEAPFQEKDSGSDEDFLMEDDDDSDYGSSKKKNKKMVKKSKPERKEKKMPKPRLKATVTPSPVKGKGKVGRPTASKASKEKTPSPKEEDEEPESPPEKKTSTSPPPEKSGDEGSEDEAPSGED

Row | Target | log2 fold change
1 | NDUFA6 (UniProt P56556) | 0.1 (inactive)
2 | MORF4L2 (UniProt Q15014) | -0.015 (inactive)
3 | NOL7 (UniProt Q9UMY1) | -0.048 (inactive)
4 | NELFA (UniProt Q9H3P2) | 0.011 (inactive)
5 | NHLRC2 (UniProt Q8NBF2) | -0.014 (inactive)
6 | MRPS25 (UniProt P82663) | 0.085 (inactive)
7 | MINK1 (UniProt Q8N4C8) | -0.003 (inactive)
8 | OSBPL8 (UniProt Q9BZF1) | 0.009 (inactive)
9 | NDUFA9 (UniProt Q16795) | 0.019 (inactive)
10 | NTMT1 (UniProt Q9BV86) | -0.003 (inactive)
11 | NFATC3 (UniProt Q12968) | 0 (inactive)
12 | NAA11 (UniProt Q9BSU3) | 0.06 (inactive)
13 | NUDT1 (UniProt P36639) | -0.064 (inactive)
14 | MRPS18B (UniProt Q9Y676) | -0.08 (inactive)
15 | NOP56 (UniProt O00567) | -0.149 (inactive)
16 | MRPS15 (UniProt P82914) | -0.017 (inactive)
17 | MXRA7 (UniProt P84157) | 0.038 (inactive)
18 | NPC1 (UniProt O15118) | 0.006 (inactive)
19 | NUCKS1 (UniProt Q9H1E3) | -0.014 (inactive)
20 | NCAPG (UniProt Q9BPX3) | 0.027 (inactive)

Row | Target | log2 fold change
21 | NDUFB7 (UniProt P17568) | 0.063 (inactive)
22 | NACC1 (UniProt Q96RE7) | 0.048 (inactive)
23 | NDUFS8 (UniProt O00217) | 0.03 (inactive)
24 | NCL (UniProt P19338) | -0.077 (inactive)
25 | NOB1 (UniProt Q9ULX3) | 0.012 (inactive)
26 | NDUFA12 (UniProt Q9UI09) | 0.014 (inactive)
27 | NBN (UniProt O60934) | -0.01 (inactive)
28 | NIBAN1 (UniProt Q9BZQ8) | 0.102 (inactive)
29 | OXSR1 (UniProt O95747) | 0.014 (inactive)
30 | NFYC (UniProt Q13952) | -0.061 (inactive)
31 | NAPG (UniProt Q99747) | 0.077 (inactive)
32 | NUP210 (UniProt Q8TEM1) | 0.084 (inactive)
33 | MRPS24 (UniProt Q96EL2) | 0.047 (inactive)
34 | NMT1 (UniProt P30419) | -0.012 (inactive)
35 | NUP205 (UniProt Q92621) | 0.002 (inactive)
36 | MRPL46 (UniProt Q9H2W6) | -0.009 (inactive)
37 | MON1B (UniProt Q7L1V2) | 0.071 (inactive)
38 | NFX1 (UniProt Q12986) | -0.082 (inactive)
39 | MRPS16 (UniProt Q9Y3D3) | 0.006 (inactive)

compound: CC1=NC(=CC=C1)C2=C(N=C(N2)C(C)(C)C)C3=CC4=NC=CN=C4C=C3; experiment: as above
Procedure, shortened: as §1

Row | Target | log2 fold change
40 | NDUFA6 (UniProt P56556) | 0.125 (inactive)
41 | MORF4L2 (UniProt Q15014) | -0.083 (inactive)
42 | NOL7 (UniProt Q9UMY1) | -0.193 (inactive)
43 | NELFA (UniProt Q9H3P2) | 0.092 (inactive)
44 | NHLRC2 (UniProt Q8NBF2) | -0.014 (inactive)
45 | MRPS25 (UniProt P82663) | 0.078 (inactive)
46 | MINK1 (UniProt Q8N4C8) | 0.029 (inactive)
47 | OSBPL8 (UniProt Q9BZF1) | -0.027 (inactive)
48 | NDUFA9 (UniProt Q16795) | 0.04 (inactive)
49 | NTMT1 (UniProt Q9BV86) | -0.034 (inactive)
50 | NFATC3 (UniProt Q12968) | -0.055 (inactive)
51 | NAA11 (UniProt Q9BSU3) | 0.021 (inactive)
52 | NUDT1 (UniProt P36639) | -0.164 (inactive)
53 | MRPS18B (UniProt Q9Y676) | 0.009 (inactive)
54 | NOP56 (UniProt O00567) | -0.136 (inactive)
55 | MRPS15 (UniProt P82914) | -0.022 (inactive)
56 | MXRA7 (UniProt P84157) | 0.011 (inactive)
57 | NPC1 (UniProt O15118) | 0.066 (inactive)
58 | NUCKS1 (UniProt Q9H1E3) | 0.044 (inactive)
59 | NCAPG (UniProt Q9BPX3) | 0.038 (inactive)

Row | Target | log2 fold change
60 | NDUFB7 (UniProt P17568) | 0.027 (inactive)
61 | NACC1 (UniProt Q96RE7) | 0.164 (inactive)
62 | NDUFS8 (UniProt O00217) | 0.018 (inactive)
63 | NCL (UniProt P19338) | -0.126 (inactive)
64 | NOB1 (UniProt Q9ULX3) | 0.027 (inactive)
65 | NDUFA12 (UniProt Q9UI09) | -0.028 (inactive)
66 | NBN (UniProt O60934) | 0.014 (inactive)
67 | NIBAN1 (UniProt Q9BZQ8) | 0.01 (inactive)
68 | OXSR1 (UniProt O95747) | 0.004 (inactive)
69 | NFYC (UniProt Q13952) | 0.019 (inactive)
70 | NAPG (UniProt Q99747) | 0.006 (inactive)
71 | NUP210 (UniProt Q8TEM1) | 0.035 (inactive)
72 | MRPS24 (UniProt Q96EL2) | -0.003 (inactive)
73 | NMT1 (UniProt P30419) | 0.021 (inactive)
74 | NUP205 (UniProt Q92621) | 0.075 (inactive)
75 | MRPL46 (UniProt Q9H2W6) | -0.064 (inactive)
76 | MON1B (UniProt Q7L1V2) | 0.019 (inactive)
77 | NFX1 (UniProt Q12986) | 0.004 (inactive)
78 | MRPS16 (UniProt Q9Y3D3) | 0.132 (inactive)
